# Values without a mark were called inactive. Results filed as inconclusive are left out. A call without a number means that no potency is given here. Calls of active or inactive are those of the source. Unless noted, calls come from the whole dose curve; as a rule, active = well fitted curve in the direction sought with a large enough effect in the repeat runs; inconclusive = weak or mixed curves; inactive = no such curve, though single readings can be large; an effect the other way counts as inactive or inconclusive.
# Assays:
# [1] = molecular target: Luciferin 4-monooxygenase (Photinus pyralis) (UniProt P08659); assay: qHTS assay to identify small molecule inhibitors of firefly luciferase (AID 1224835); note: nearly all actives have a fitted effect of over 25% in size
# Chain of Luciferin 4-monooxygenase (Photinus pyralis) (P08659 whole entry, looked up): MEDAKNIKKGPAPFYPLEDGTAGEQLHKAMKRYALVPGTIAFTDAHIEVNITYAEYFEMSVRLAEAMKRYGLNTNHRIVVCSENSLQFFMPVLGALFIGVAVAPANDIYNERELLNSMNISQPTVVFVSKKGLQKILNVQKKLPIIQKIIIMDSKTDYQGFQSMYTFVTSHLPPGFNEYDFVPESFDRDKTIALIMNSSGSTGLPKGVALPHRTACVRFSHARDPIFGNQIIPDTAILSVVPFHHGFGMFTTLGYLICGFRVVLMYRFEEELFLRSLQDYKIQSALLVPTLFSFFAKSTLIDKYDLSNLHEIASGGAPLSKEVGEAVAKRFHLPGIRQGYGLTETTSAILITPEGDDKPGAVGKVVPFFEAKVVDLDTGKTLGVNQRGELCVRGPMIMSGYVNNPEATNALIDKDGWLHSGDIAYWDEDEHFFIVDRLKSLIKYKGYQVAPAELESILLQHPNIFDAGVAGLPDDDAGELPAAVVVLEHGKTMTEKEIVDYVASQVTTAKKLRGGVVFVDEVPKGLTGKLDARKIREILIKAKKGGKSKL
# Method in brief: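 Quantitative HTS format; KM concentrations of both substrates. Purified P. pyralis FLuc activity quantified from luminescence images.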
# [2] = qHTS assay to identify small molecule agonists of the constitutive androstane receptor (CAR) signaling pathway - cell viability counter screen (AID 1224836); note: nearly all actives have a fitted effect of over 45% in size
# Method in brief: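 Fluorescence from CellTiter-Fluor indicates live cells after 23 h exposure. The human hepatoma line expresses hCAR and a CYP2B6-2.2kb reporter. Incubation medium contains 0.75 uM PK11195 (final).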
# [3] = qHTS assay to identify small molecule antagonists of the constitutive androstane receptor (CAR) signaling pathway - cell viability counter screen (AID 1224837); note: nearly all actives have a fitted effect of over 45% in size
# Method in brief: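 Multiplexed cytotoxicity read-out for the CAR antagonist screen: double-stable HepG2-CYP2B6-hCAR cells co-treated with 50 nM CITCO (final) and compound over 15 concentrations, incubated 23 hr, then assessed by CellTiter-Fluor fluorescence.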
# [4] = molecular target: Nuclear receptor subfamily 1 group I member 3 (Homo sapiens) (UniProt Q14994); assay: qHTS assay to identify small molecule antagonists of the constitutive androstane receptor (CAR) signaling pathway (AID 1224838); note: nearly all actives have a fitted effect of over 40% in size
# Chain of Nuclear receptor subfamily 1 group I member 3 (Homo sapiens) (Q14994 whole entry, looked up): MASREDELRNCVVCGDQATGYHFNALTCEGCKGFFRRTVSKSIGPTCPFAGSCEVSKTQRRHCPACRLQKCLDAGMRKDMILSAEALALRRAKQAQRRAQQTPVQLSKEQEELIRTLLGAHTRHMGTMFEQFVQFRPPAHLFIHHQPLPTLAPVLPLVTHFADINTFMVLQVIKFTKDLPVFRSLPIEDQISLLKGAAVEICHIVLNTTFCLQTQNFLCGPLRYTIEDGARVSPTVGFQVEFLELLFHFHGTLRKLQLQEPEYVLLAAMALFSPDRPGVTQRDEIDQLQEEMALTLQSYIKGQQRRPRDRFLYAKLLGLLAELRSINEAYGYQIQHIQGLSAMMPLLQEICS
# Method in brief: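 Compounds were titrated across 15 concentrations onto HepG2 cells double-stably expressing hCAR and a CYP2B6-2.2kb reporter, together with 50 nM CITCO (final). After 24 h at 37 C, luciferase activity was measured by luminescence.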
# [5] = molecular target: Nuclear receptor subfamily 1 group I member 3 (Homo sapiens) (UniProt Q14994); assay: qHTS assay to identify small molecule agonists of the constitutive androstane receptor (CAR) signaling pathway (AID 1224839);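 note: HepG2 cells stably carrying human CAR and a CYP2B6 luciferase reporter; nearly all actives have a fitted effect of over 15% in size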
# Method in brief: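 Stable hCAR/CYP2B6-2.2kb HepG2 line in DMEM with 10% FBS; compounds (15 concentrations) and 0.75 uM PK11195 final, 24 h at 37 C/5% CO2, then ONE-Glo luminescence after 30 min.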
# [6] = qHTS assay to identify small molecule antagonists of the estrogen related receptor signaling pathway with the pleiotropic PPARgamma coactivator (PGC) from Tox21 10K library - cell viability counter screen (AID 1224840; active = well fitted cell-killing curve with a large enough effect in the repeat runs, not every such curve was filed as active; note: nearly all actives have a fitted effect of over 40% in size)
# Method in brief: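 Step one, plate 2,000 PGC/ERR cells per well; step two, incubate 6 h at 37 C/5% CO2; step three, pin-transfer compounds; step four, incubate 17.5 h; step five, add CellTiter-Fluor and read fluorescence after 30 min.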
# [7] = qHTS assay to identify small molecule antagonists of the estrogen related receptor signaling pathway with the pleiotropic PPARgamma coactivator (PGC) from Tox21 10K library (AID 1224841; call rule not given here; note: actives are mostly falling curves and most rising ones were filed inactive; nearly all actives have a fitted effect of over 50% in size)
# Method in brief: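 Antagonism in this quantitative HTS is taken from loss of luciferase signal in PGC/ERR cells. Cells (2,000/well) are treated with compounds in DMSO after a 6 h settling period and read by One-Glo luminescence after 18 h.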
# [8] = qHTS assay to identify small molecule agonists of the estrogen related receptor signaling pathway with the pleiotropic PPARgamma coactivator (PGC) from Tox21 10K library (AID 1224842); note: nearly all actives have a fitted effect of over 15% in size
# Method in brief: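 PGC/ERR reporter cells (NTP line) were seeded 2,000 per well, rested 6 h at 37 C/5% CO2, then pin-dosed with compounds in DMSO for 18 h at 37 C; luciferase read by One-Glo luminescence after 30 min at room temperature.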
# [9] = molecular target: Thyrotropin receptor (Homo sapiens) (UniProt P16473); assay: qHTS assay to identify small molecule agonists of the thyroid stimulating hormone receptor (TSHR) signaling pathway (AID 1224843; calls by dose curve; note: nearly all actives have a fitted effect of over 45% in size)
# Chain of Thyrotropin receptor (Homo sapiens) (P16473 whole entry, looked up): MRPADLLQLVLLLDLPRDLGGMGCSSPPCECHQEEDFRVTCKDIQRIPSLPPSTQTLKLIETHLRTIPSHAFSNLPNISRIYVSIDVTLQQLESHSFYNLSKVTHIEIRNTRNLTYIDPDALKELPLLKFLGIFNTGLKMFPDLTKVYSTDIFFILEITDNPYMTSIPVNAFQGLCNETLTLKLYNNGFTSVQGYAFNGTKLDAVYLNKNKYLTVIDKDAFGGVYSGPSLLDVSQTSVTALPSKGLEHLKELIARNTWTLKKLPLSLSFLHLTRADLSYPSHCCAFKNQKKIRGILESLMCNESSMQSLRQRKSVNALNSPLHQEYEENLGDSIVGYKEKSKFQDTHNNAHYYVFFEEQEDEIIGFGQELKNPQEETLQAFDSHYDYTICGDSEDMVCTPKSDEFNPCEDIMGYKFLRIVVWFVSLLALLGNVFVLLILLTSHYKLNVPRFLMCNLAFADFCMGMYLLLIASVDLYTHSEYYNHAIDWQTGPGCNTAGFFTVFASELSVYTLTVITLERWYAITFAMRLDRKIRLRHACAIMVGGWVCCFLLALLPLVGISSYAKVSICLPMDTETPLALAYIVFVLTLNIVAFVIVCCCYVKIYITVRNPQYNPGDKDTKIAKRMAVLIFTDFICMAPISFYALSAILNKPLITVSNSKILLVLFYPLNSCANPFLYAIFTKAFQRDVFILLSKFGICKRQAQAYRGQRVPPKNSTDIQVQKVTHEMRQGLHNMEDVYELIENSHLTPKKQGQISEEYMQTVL
# Method in brief: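 TSHR-expressing HEK293 cells (800 per well) were exposed to compounds for 30 min at room temperature. cAMP was then detected by HTRF competition with cAMP-d2 and anti-cAMP cryptate, read after 1 h at room temperature. Fifteen concentrations, triplicate.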
# [10] = qHTS assay to identify small molecule agonists of the hypoxia (HIF-1) signaling pathway - cell viability counter screen (AID 1224844; calls by dose curve; note: nearly all actives have a fitted effect of over 50% in size)
# Method in brief: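 Tox21 10K compounds were added to HRE-bla ME-180 cells (0.5% dialyzed FBS) and incubated 17 hrs at 37C; ATP-based CellTiter-Glo luminescence then reported cell viability in the same wells.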
# [11] = qHTS assay to identify small molecule agonists of H2AX (AID 1224845; active = well fitted activation curve with a large enough effect in the signal ratio in the repeat runs, not every such curve was filed as active; the % refers to the signal ratio)
# Method in brief: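 Wild-type CHO-K1 cells plated overnight, then exposed 3 hr at 37C to compounds at 15 concentrations (0.76% DMSO). Lysed, then HTRF anti-pH2AX(S139)-cryptate/anti-H2AX-d2 detection after 24 hr at room temperature; emissions 665 and 620 nm.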
# [12] = qHTS assay to identify small molecule agonists of the hypoxia (HIF-1) signaling pathway (AID 1224846; active = well fitted activation curve with a large enough effect in the signal ratio in the repeat runs, not every such curve was filed as active; the % refers to the signal ratio)
# Method in brief: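 Steps: seed ME-180 HRE-bla cells (2,000/well, 0.5% dialyzed FBS); incubate 5 hrs at 37C; pin-transfer compounds or DMSO; incubate 17 hrs; add LiveBLAzer B/G substrate CCF4-AM; measure reporter activation by FRET.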
# [13] = qHTS assay to identify small molecule agonists of H2AX - cell viability counter screen (AID 1224847; calls by dose curve; note: top concentration of the series differs between compounds; nearly all actives have a fitted effect of over 30% in size)
# Method in brief: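 Viability of CHO-K1 (wild type) cells after 3 hr compound exposure was measured by CellTiter-Glo luminescence.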
# [14] = qHTS assay to identify small molecule antagonists of the estrogen related receptor (ERR) signaling pathway from Tox21 library (AID 1224848); note: nearly all actives have a fitted effect of over 50% in size; note: potency is the fitted concentration of half-maximal effect
# Method in brief: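 Cells: ERR line, 2,000/well; 6 h preincubation 37 C/5% CO2. Cpd in DMSO via pin tool; 18 h, 37 C. ONE-Glo, 30 min RT, luminescence.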
# [15] = qHTS assay to identify small molecule agonists of the estrogen related receptor (ERR) signaling pathway from Tox21 library (AID 1224849; calls by dose curve; note: nearly all actives have a fitted effect of over 15% in size); conditions: ERR reporter cell line, ONE-Glo luciferase, 18 h; at 92.4 µM (top of the series) unless noted
# Method in brief: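 Agonist signal is luciferase luminescence from an ERR reporter cell line treated 18 h at 37 C with DMSO-dissolved compounds, read 30 min after ONE-Glo addition at room temperature.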
# [16] = qHTS RealTime-Glo MT Cell Viability Assay in HepG2 cells - 24 hour (AID 1224867); note: nearly all actives have a fitted effect of over 50% in size
# Method in brief: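 HepG2 suspension premixed with RealTime-Glo reagents is plated at 600 cells per well and left 5 h at 37 C/5% CO2. Compounds in DMSO then go in, and bioluminescence reflecting viable cell number is recorded over 40 h.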
# [17] = qHTS RealTime-Glo MT Cell Viability Assay in HEK293 cells - 32 hour (AID 1224868)
# Method in brief: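 Reads taken at 0, 8, 16, 24, 32 and 40 h from the same wells. HEK293 cells (600/well) carried RealTime-Glo reagents from seeding, with compound added after a 5 h settle at 37 C.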
# [18] = A CellTox Green Cytotoxicity Assay to monitor cytotoxicity in HEK293 cells - 0 hour (AID 1224869); note: nearly all actives have a fitted effect of over 50% in size
# Method in brief: (§1)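 Cytotoxicity was tracked continuously in HEK293 cells by a DNA-binding dye excluded from viable cells. Compounds were transferred in DMSO 5 h after seeding; fluorescence was recorded at intervals up to 40 h.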
# [19] = qHTS RealTime-Glo MT Cell Viability Assay in HepG2 cells - 40 hour (AID 1224870); note: nearly all actives have a fitted effect of over 50% in size
# Method in brief: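 HepG2 cells mixed with RealTime-Glo MT reagents (NanoLuc plus cell-permeant prosubstrate) were seeded at 600 cells/well, incubated 5 h at 37 C/5% CO2, then pinned with compounds in DMSO; nonlytic luminescence tracked viability during 40 h treatment.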
# [20] = A CellTox Green Cytotoxicity Assay to monitor cytotoxicity in HEK293 cells - 40 hour (AID 1224871); note: nearly all actives have a fitted effect of over 45% in size
# Method in brief: as §1
Compound,Potency [1],Potency [2],Potency [3],Potency [4],Potency [5],Potency [6],Potency [7],Potency [8],Potency [9],Potency [10],Potency [11],outcome [12],Potency [13],Potency [14],"activity change, positive = activation [15]",Potency [16],Potency [17],Potency [18],Potency [19],Potency [20]
FC(F)(F)C(F)(F)C(F)(F)C(F)(F)C(F)(F)C(F)(F)C(F)(F)C(F)(F)Br,inactive,inactive,inactive,inactive,inactive,inactive,inactive,inactive,inactive,inactive,inactive,inactive,inactive,inactive,6.1% [at 42.5 µM],inactive,inactive,inactive,inactive,inactive
CCN1CC(CCN2CCOCC2)C(c2ccccc2)(c2ccccc2)C1=O (configuration not stated),inactive,inactive,inactive,inactive,inactive,inactive,inactive,inactive,inactive,inactive,inactive,inactive,inactive,inactive,-6.21% [at 42.5 µM],inactive,inactive,inactive,inactive,inactive
C=Cc1ccccc1,inactive,inactive,inactive,inactive,inactive,inactive,,,,inactive,inactive,inactive,inactive,,,inactive,inactive,inactive,inactive,inactive
Cc1c(C(=O)NCCO)[n+](=O)c2ccccc2n1[O-],inactive,inactive,inactive,inactive,inactive,inactive,,,inactive,inactive,inactive,inactive,,,,inactive,inactive,inactive,,inactive
Cc1cc(S(=O)(=O)O)c(N)cc1Cl,inactive,inactive,inactive,inactive,inactive,inactive,,,,inactive,inactive,inactive,inactive,,,inactive,inactive,inactive,inactive,inactive
C[C@]12C(=O)OC(=O)[C@H]1[C@H]1C=C[C@@H]2C1,inactive,inactive,inactive,inactive,,inactive,inactive,inactive,inactive,,inactive,inactive,inactive,inactive,0.566%,inactive,inactive,inactive,inactive,inactive
CC1=C2[C@H](/C=C(\C)C(=O)O)CC[C@@H](C)[C@H]2CC1,inactive,inactive,inactive,inactive,,inactive,inactive,inactive,inactive,,,inactive,inactive,56.5 µM (active),-46%,inactive,,inactive,inactive,
